This is an account of results in PubChem BioAssay (NCATS).

SMILES strings stand for the structures. A number with no mark means an inactive call. Records with an inconclusive call do not appear. Activity calls are given as the source filed them. The call rests on the fitted dose curve; in most records, active means well fitted curve in the direction sought with a large enough effect; inconclusive means small, poorly fitted or top-dose-only effect, or another doubt; inactive means no such curve, though single readings can be large; an effect the other way counts as inactive or inconclusive.

In assay [1] the target is Glutathione peroxidase 1 (Homo sapiens) (UniProt P07203). The assay can be described thus: Primary qHTS Assay for Inhibitors of Recombinant Selenoprotein Glutathione Peroxidase 1 (GPX1) (AID 1845191). Further: nearly all actives have a fitted effect of over 65% in size. On activity, negative = inhibition: on the % scale 0 is the no-effect control and ±100 the full control effect. In a few lines: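 NADPH consumption tracked by fluorescence at 340/450 nm between t=0 and t=15 min, room temperature. Final mix: 10 nM GPX1, 100 nM glutathione reductase, 1 mM GSH, 0.5 mM NADPH, 0.5 mM cumene hydroperoxide, 0.01% BSA; 30 min compound–enzyme preincubation.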

For assay [2], the target named is Phospholipid hydroperoxide glutathione peroxidase GPX4 (Homo sapiens) (UniProt P36969). The assay can be described thus: Primary qHTS Assay for Inhibitors of Recombinant Selenoprotein Glutathione Peroxidase 4 (GPX4) (AID 1845192). Further: nearly all actives have a fitted effect of over 65% in size. On activity change, negative = inhibition: series mostly up to about 50 µM; on the % scale 0 is the no-effect control and ±100 the full control effect. In a few lines:
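NADPH consumption followed by fluorescence at 340/450 nm, t=0 and after 15 min at room temperature. Reaction started with cumene hydroperoxide (0.5 mM final) after 30 min compound–GPX4 preincubation; final 200 nM GPX4, 100 nM GR, 1 mM GSH, 0.5 mM NADPH.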

The target of assay [3] is Luciferin 4-monooxygenase (Photinus pyralis) (UniProt P08659). The assay can be described thus: Primary firefly luciferase (FLuc) qHTS assay for identification of artifact compounds. (AID 1845220). Further: nearly all actives have a fitted effect of over 60% in size.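 On activity change, negative = inhibition: series mostly up to about 54 µM; plate controls were DMSO vehicle for no effect and no enzyme for full effect.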 A digest of the protocol:
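Cell-free, 1536-well qHTS. Buffer pH 7.6 with 0.01% Tween-20 and 0.05% BSA; 10 uM D-luciferin, 10 uM ATP; 10 nM P. pyralis luciferase; luminescence after 5 min.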

Assay [4] is described as follows: Primary fluorescence-based thiol-reactive (MSTI) qHTS assay for identification of artifact compounds. (AID 1845221). Further: nearly all actives have a fitted effect of over 65% in size. Further: potency means the concentration at half of the fitted maximal effect.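 On activity change, negative = thiol reactive: series mostly up to about 54 µM; thiol-reactive compounds lower the probe fluorescence signal.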 In a few lines: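 Probe: MSTI 4 uM, PBS pH 7.4, 2% DMSO. Incubation 1 h, RT, light-protected. Readout fluorescence 525/598 nm.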
Assay [5] concerns Nanoluciferase (engineered Oplophorus gracilirostris luciferase). The assay can be described thus: Primary Nanoluciferase (NLuc) qHTS assay for identification of artifact compounds. (AID 1845222).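 Further: series mostly up to about 54 µM; 0% = DMSO and -100% = no enzyme.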 A digest of the protocol:
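Compounds are pinned into diluted (1:55) conditioned medium of NLuc-expressing S16 cells and held 15 min at room temperature protected from light. Nano-Glo substrate follows, and luminescence is read 5 min later.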

Glutathione peroxidase 1 (Homo sapiens), sequence (P07203 whole entry, looked up): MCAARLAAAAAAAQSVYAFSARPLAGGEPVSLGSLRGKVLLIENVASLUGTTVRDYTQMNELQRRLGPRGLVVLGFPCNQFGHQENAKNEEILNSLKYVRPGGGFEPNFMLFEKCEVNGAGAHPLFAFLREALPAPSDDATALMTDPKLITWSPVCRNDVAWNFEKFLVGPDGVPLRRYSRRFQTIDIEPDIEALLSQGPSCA
Phospholipid hydroperoxide glutathione peroxidase GPX4 (Homo sapiens), sequence (P36969 whole entry, looked up): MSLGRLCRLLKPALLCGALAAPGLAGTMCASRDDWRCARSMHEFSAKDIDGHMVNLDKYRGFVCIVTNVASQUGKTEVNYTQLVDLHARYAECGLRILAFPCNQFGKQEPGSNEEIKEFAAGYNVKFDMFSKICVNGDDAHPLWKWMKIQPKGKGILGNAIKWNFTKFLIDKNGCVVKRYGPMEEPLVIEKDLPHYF

As to `C[C@@H](O)[C@H](NC(=O)c1ccc(C#Cc2ccc(CN3CCOCC3)cc2)cc1)C(=O)NO`, the Potency result in assay [1], in assay [2], in assay [3], in assay [4] and in assay [5] was “inactive” in each case.

As for `CC(C)C(CO)Nc1nc(Nc2ccc(C(=O)O)c(Cl)c2)c2ncn(C(C)C)c2n1` (stereo unspecified), the Potency entry in assay [1], in assay [2], in assay [3] and in assay [4] was “inactive” each time.

As to `CC1OC(OCC2OC(OC3CCC4(C)C(CCC5(C)C4CC=C4C6CC(C)(C)CCC6(C(=O)OC6OC(CO)C(O)C(O)C6O)CCC45C)C3(C)CO)C(O)C(O)C2O)C(O)C(O)C1O` (stereo unspecified), the Potency entry in assay [1] and in assay [2] was “inactive” in each case. For the same compound, the activity change, negative = inhibition in assay [3] is -1.2% [at 11.6 µM]. Moreover, the activity change, negative = thiol reactive in assay [4] was 188% [at 11.5 µM]. In assay [5], the activity, negative = inhibition was 0% [at 11.6 µM].

As for `C[C@@H]1CC[C@]2(C(=O)O[C@@H]3O[C@H](CO)[C@@H](O)[C@H](O)[C@H]3O)CC[C@]3(C)C(=CCC4[C@@]5(C)C[C@@H](O)[C@H](O)[C@@](C)(C(=O)O[C@H]6[C@H](O)C[C@@]7(C)C(CC[C@]8(C)C7CC=C7[C@H]9[C@](C(=O)O[C@@H]%10O[C@H](CO)[C@@H](O)[C@H](O)[C@H]%10O)(CC[C@@H](C)[C@@]9(C)O)CC[C@]78C)[C@@]6(CO)C(=O)O)C5CC[C@]43C)[C@@H]2[C@]1(C)O` (stereo partly specified), the outcome in assay [1] was “inactive [at 9.52 µM]”. The figures for the activity change, negative = inhibition in assay [2] and in assay [3] were -0.473% [at 9.73 µM] and 0.17% [at 11.6 µM], respectively. Further, the activity change, negative = thiol reactive in assay [4] is -3.19% [at 11.5 µM]. In assay [5], the activity, negative = inhibition is -2.05% [at 11.6 µM].

Take `COc1ccc([C@@H]2OC[C@H]3[C@@H]2CO[C@@H]3c2ccc(OC3OC(CO)C(O)C(O)C3O)c(OC)c2)cc1OC` (stereo partly specified): the Potency result in assay [1], in assay [2], in assay [3] and in assay [5] was “inactive” throughout. For the same compound, the Potency in assay [4] is 8.22 µM (active).

As to `CCOCCOC(=O)/C=C/c1ccc(OC)cc1`, the Potency result in assay [1] and in assay [2] was “inactive” in each case.

With `COC(=O)N[C@@H](C)CNc1nccc(-c2cn(C(C)C)nc2-c2cc(Cl)cc(NS(C)(=O)=O)c2F)n1`, the Potency result in assay [1], in assay [2], in assay [3], in assay [4] and in assay [5] was “inactive” each time.

In the case of `CCOC(=O)Nc1cc(-c2ccc(C)c(NS(C)(=O)=O)c2)nn2c(C)nnc12`, the Potency result in assay [1], in assay [2], in assay [3], in assay [4] and in assay [5] was “inactive” in each case.

Turning to `C[C@@H]1O[C@@H](O[C@H]2[C@@H]3C=CO[C@@H](O[C@@H]4O[C@H](CO)[C@@H](O)[C@H](O)[C@H]4O)[C@@H]3[C@@]3(CO)O[C@@H]23)[C@H](OC(=O)/C=C/c2ccccc2)[C@H](O)[C@H]1O`, the Potency result in assay [1], in assay [2], in assay [3] and in assay [5] was “inactive” throughout. In assay [4], the Potency is 7.93 µM (active).

With `COc1cc(C)c(C(=O)O[C@H]2[C@@H](OC(C)=O)[C@H](n3ccc(=O)[nH]c3=O)O[C@@H]2CO)c(OC)c1`, the Potency entry in assay [1], in assay [2], in assay [3], in assay [4] and in assay [5] was “inactive” in each case.

As to `CN1CCN(C(=O)c2ccc3cc(CCNc4ncnc5ccc(C#N)cc45)ccc3c2)CC1`, the Potency result in assay [1], in assay [2], in assay [3], in assay [4] and in assay [5] was “inactive” each time.

For the compound `C[C@@H]1O[C@@H](O[C@H]2[C@H](OC(=O)[C@]34CCC(C)(C)C[C@H]3C3=CCC5[C@@]6(C)C[C@H](O)[C@H](O[C@@H]7O[C@H](CO)[C@@H](O[C@H]8OC[C@](O)(CO)[C@H]8O)[C@H](O)[C@H]7O)[C@@](C)(CO)C6[C@H](O)C[C@@]5(C)[C@]3(C)C[C@H]4O)OC[C@H](O)[C@@H]2O)[C@H](O)[C@H](O)[C@H]1O[C@@H]1OC[C@@H](O)[C@H](O[C@@H]2OC[C@](O)(CO)[C@H]2O)[C@H]1O` (stereo partly specified), the figures for the outcome in assay [1], in assay [2] and in assay [3] were “inactive [at 9.52 µM]”, “inactive [at 9.73 µM]” and “inactive [at 11.6 µM]”, respectively. Besides, the activity change, negative = thiol reactive in assay [4] was 502% [at 11.5 µM]. For the same compound, in assay [5], the activity, negative = inhibition is 3.67% [at 11.6 µM].

As to `CC1CCC23COC(=O)C2=CC(O)CC3C1(C)CCC1=CC(O)OC1=O` (stereo unspecified), the Potency result in assay [1], in assay [2], in assay [3] and in assay [5] was “inactive” each time. For the same compound, the Potency in assay [4] was 3.29 µM (active).

Turning to `CC(=O)N1CCN(C(=O)Cc2ccc(Nc3ncc(F)c(Nc4ccc(C(=O)Nc5ccccc5Cl)cc4)n3)cc2)CC1`, the Potency entry in assay [1], in assay [2], in assay [3], in assay [4] and in assay [5] was “inactive” each time.

As for `CC1CCC2C(C)(C)[C@@H](O)CC[C@]2(C)C12Cc1c(O)cc3c(c1O2)CN(C(CCC(=O)O)C(=O)O)C3=O` (stereo partly specified), the Potency entry in assay [1], in assay [2], in assay [3], in assay [4] and in assay [5] was “inactive” in each case.

For the compound `CC(=O)N1CCN(Cc2ccc([C@H](C)Nc3nccc(N4C(=O)OC[C@@H]4C(C)C)n3)cc2)CC1`, the Potency result in assay [1], in assay [2], in assay [3], in assay [4] and in assay [5] was “inactive” in each case.

With `C=CC(C)(C)c1[nH]c2ccccc2c1C[C@@H]1NC(=O)[C@H](Cc2c[nH]c3ccccc23)NC1=O`, the Potency result in assay [1], in assay [2], in assay [3] and in assay [5] was “inactive” in each case. Further, the Potency in assay [4] is 2.32 µM (active).

Take `CC1(C)CC[C@@]2(C(=O)O[C@@H]3O[C@H](CO)[C@@H](O)[C@H](O)[C@H]3O)C(C1)C1=CCC3[C@@]4(C)CC[C@@H](O[C@@H]5O[C@H](C(=O)O)[C@@H](O[C@@H]6OC[C@@H](O)[C@H](O)[C@H]6O)[C@H](O[C@@H]6OC[C@](O)(CO)[C@H]6O)[C@H]5O)C(C)(C)C4CC[C@@]3(C)[C@]1(C)C[C@H]2O` (stereo partly specified): the Potency result in assay [1] and in assay [2] was “inactive” in each case. The outcome in assay [3] is “inactive [at 11.6 µM]”. Further, in assay [4], the activity change, negative = thiol reactive is 54.8% [at 11.5 µM]. For the same compound, the activity, negative = inhibition in assay [5] was 1.29% [at 11.6 µM].
